According to PubChem BioAssay (Tox21):
Inconclusive results are not listed. A call without a number means that no potency is given here. Active and inactive are the calls of the source. Unless noted, calls follow the shape of the dose curve; as a rule, active = well fitted curve in the direction sought with a large enough effect in the repeat runs; inconclusive = weak or mixed curves; inactive = no such curve, though single readings can be large; an effect the other way counts as inactive or inconclusive.

Legend:
[1] = qHTS assay to identify small molecule antagonists of the estrogen related receptor (ERR) signaling pathway from Tox21 library - cell viability counter screen (AID 1224834); also: nearly all actives have a fitted effect of over 30% in size; also: potency is read from the fitted curve at half-maximal effect
How it was run: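 Viability readout (CellTiter-Fluor fluorescence, 30 min at 37 C) multiplexed with the ERR assay; cells treated 17.5 h at 37 C with compounds delivered in DMSO.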

[2] = target: Luciferin 4-monooxygenase (Photinus pyralis) (UniProt P08659); assay: qHTS assay to identify small molecule inhibitors of firefly luciferase (AID 1224835); also: nearly all actives have a fitted effect of over 25% in size; also: potency is read from the fitted curve at half-maximal effect
How it was run: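 Inhibition of purified Photinus luciferase is measured by luminescence. Substrate levels (D-luciferin, ATP) sit at their KM values. Each compound is tested in a concentration series.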

[3] = qHTS assay to identify small molecule agonists of the constitutive androstane receptor (CAR) signaling pathway - cell viability counter screen (AID 1224836); also: nearly all actives have a fitted effect of over 45% in size; also: potency is read from the fitted curve at half-maximal effect
How it was run: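 Double-stable HepG2 hepatoma cells (hCAR plus CYP2B6-2.2kb) are treated for 23 h at 37 C with test compounds in 15-point concentration series. PK11195 at 0.75 uM final is co-added. Cell viability is quantified by CellTiter-Fluor.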

[4] = qHTS assay to identify small molecule antagonists of the constitutive androstane receptor (CAR) signaling pathway - cell viability counter screen (AID 1224837); also: nearly all actives have a fitted effect of over 45% in size; also: potency is read from the fitted curve at half-maximal effect
How it was run: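 Fluorescence from CellTiter-Fluor served as the viability signal. Human hepatoma HepG2 cells stably bearing hCAR and CYP2B6-2.2kb received compound plus CITCO (50 nM final) for 23 hr.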

[5] = target: Nuclear receptor subfamily 1 group I member 3 (Homo sapiens) (UniProt Q14994); assay: qHTS assay to identify small molecule antagonists of the constitutive androstane receptor (CAR) signaling pathway (AID 1224838);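 also: HepG2 cells stably expressing hCAR with CYP2B6 luciferase reporter stimulated by CITCO; nearly all actives have a fitted effect of over 40% in size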; also: potency is read from the fitted curve at half-maximal effect
How it was run: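 Quantitative HTS in double-stable HepG2-CYP2B6-hCAR cells. After 4 h plating, cells get compound (15 concentrations) and CITCO at 50 nM final, incubate 24 h at 37 C, then ONE-Glo luminescence is read.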

[6] = target: Nuclear receptor subfamily 1 group I member 3 (Homo sapiens) (UniProt Q14994); assay: qHTS assay to identify small molecule agonists of the constitutive androstane receptor (CAR) signaling pathway (AID 1224839); also: nearly all actives have a fitted effect of over 15% in size; also: potency is read from the fitted curve at half-maximal effect
How it was run: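 Readout: firefly luciferase luminescence via ONE-Glo. System: HepG2 double-stable for hCAR and CYP2B6-2.2kb. Conditions: 15-point compound titration, PK11195 at 0.75 uM final, 24 h incubation.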

[7] = qHTS assay to identify small molecule antagonists of the estrogen related receptor signaling pathway with the pleiotropic PPARgamma coactivator (PGC) from Tox21 10K library - cell viability counter screen (AID 1224840; active = well fitted cell-killing curve with a large enough effect in the repeat runs, not every such curve was filed as active; also: nearly all actives have a fitted effect of over 40% in size; also: potency is read from the fitted curve at half-maximal effect)
How it was run: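 Compounds in DMSO, alongside positive and negative controls, were pinned onto PGC/ERR cells (2,000 per well). Exposure lasted 17.5 hours at 37 C, followed by a 30-minute CellTiter-Fluor incubation and fluorescence reading.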

[8] = qHTS assay to identify small molecule agonists of the estrogen related receptor signaling pathway with the pleiotropic PPARgamma coactivator (PGC) from Tox21 10K library (AID 1224842); also: nearly all actives have a fitted effect of over 15% in size; also: potency is read from the fitted curve at half-maximal effect
How it was run: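 Luminescence from One-Glo (30 min, room temperature) measured after PGC/ERR cells had 18 h at 37 C with pinned compound (23 nL in DMSO). Cells had been seeded at 2,000 per well and pre-incubated 6 h.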

[9] = target: Thyrotropin receptor (Homo sapiens) (UniProt P16473); assay: qHTS assay to identify small molecule agonists of the thyroid stimulating hormone receptor (TSHR) signaling pathway (AID 1224843; calls by dose curve; also: nearly all actives have a fitted effect of over 45% in size)
How it was run: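 Screening of the Tox21 10K collection used HEK293 cells engineered with TSHR at 800 cells per well. After a 30-min room-temperature compound exposure, HTRF cAMP reagents were added and fluorescence recorded 1 h later.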

[10] = qHTS assay to identify small molecule antagonists of the estrogen related receptor signaling pathway with the pleiotropic PPARgamma coactivator (PGC) from Tox21 10K library (AID 1224841; call rule not given here; also: actives are mostly falling curves and most rising ones were filed inactive; nearly all actives have a fitted effect of over 50% in size; also: potency is read from the fitted curve at half-maximal effect)
How it was run: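 Compound exposure ran 18 hours at 37 C in PGC/ERR cells (2,000/well) that had first rested 6 hours in a 37 C/5% CO2 incubator. Luciferase activity was then detected with One-Glo after a 30-minute room-temperature step.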

Luciferin 4-monooxygenase (Photinus pyralis), sequence (P08659 whole entry, looked up): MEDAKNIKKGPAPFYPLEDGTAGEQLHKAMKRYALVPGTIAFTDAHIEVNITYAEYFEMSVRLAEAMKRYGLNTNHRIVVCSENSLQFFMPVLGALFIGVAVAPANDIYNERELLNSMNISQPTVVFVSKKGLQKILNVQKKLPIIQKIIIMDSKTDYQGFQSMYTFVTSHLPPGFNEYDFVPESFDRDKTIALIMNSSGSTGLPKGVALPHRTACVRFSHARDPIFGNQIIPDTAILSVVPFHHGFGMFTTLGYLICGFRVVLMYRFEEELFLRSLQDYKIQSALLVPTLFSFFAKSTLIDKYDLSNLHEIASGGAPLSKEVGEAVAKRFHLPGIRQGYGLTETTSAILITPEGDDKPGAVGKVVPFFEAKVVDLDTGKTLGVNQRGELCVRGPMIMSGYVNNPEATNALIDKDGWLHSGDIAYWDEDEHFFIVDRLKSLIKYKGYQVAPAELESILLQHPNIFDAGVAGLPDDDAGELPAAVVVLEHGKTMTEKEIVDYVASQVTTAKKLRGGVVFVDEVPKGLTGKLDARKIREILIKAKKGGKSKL
Nuclear receptor subfamily 1 group I member 3 (Homo sapiens), sequence (Q14994 whole entry, looked up): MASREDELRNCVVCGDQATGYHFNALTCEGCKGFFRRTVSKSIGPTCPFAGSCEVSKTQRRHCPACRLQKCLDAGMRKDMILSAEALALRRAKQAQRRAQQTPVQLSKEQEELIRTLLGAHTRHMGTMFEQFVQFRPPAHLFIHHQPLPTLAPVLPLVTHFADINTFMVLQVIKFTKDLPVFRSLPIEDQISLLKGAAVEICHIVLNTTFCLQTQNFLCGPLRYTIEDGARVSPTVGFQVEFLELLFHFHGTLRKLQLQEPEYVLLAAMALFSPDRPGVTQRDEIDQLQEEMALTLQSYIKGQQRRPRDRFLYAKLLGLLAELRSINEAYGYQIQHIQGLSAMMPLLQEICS
Thyrotropin receptor (Homo sapiens), sequence (P16473 whole entry, looked up): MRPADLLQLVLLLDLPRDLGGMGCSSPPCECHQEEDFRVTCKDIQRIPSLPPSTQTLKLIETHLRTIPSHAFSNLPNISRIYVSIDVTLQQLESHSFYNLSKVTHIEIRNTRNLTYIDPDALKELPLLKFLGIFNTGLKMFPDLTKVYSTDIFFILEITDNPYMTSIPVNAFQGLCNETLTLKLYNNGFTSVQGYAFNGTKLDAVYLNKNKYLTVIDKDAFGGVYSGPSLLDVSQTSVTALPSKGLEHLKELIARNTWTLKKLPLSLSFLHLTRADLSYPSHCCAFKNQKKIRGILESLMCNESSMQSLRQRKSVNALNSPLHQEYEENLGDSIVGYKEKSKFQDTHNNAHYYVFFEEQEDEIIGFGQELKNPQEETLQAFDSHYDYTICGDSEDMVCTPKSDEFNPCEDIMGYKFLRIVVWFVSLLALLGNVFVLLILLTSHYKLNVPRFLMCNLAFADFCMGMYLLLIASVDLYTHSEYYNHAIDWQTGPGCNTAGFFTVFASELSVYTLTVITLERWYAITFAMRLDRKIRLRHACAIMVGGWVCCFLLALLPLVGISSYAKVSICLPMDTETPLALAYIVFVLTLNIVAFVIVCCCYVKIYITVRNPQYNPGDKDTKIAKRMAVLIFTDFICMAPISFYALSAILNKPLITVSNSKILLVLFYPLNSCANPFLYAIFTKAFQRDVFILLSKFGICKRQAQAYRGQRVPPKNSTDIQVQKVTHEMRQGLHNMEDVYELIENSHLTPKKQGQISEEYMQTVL

Structure (SMILES)	Potency [1]	Potency [2]	Potency [3]	Potency [4]	Potency [5]	Potency [6]	Potency [7]	Potency [8]	Potency [9]	Potency [10]
C=C1C[C@@]23CC[C@H]4[C@@](C)(CCC[C@@]4(C)C(=O)O[C@@H]4O[C@H](CO)[C@@H](O)[C@H](O)[C@H]4O)[C@@H]2CC[C@]1(O[C@@H]1O[C@H](CO)[C@@H](O)[C@H](O[C@@H]2O[C@H](CO)[C@@H](O)[C@H](O)[C@H]2O)[C@H]1O[C@@H]1O[C@H](CO)[C@@H](O)[C@H](O)[C@H]1O)C3	inactive	inactive	inactive	inactive	inactive	inactive	inactive	inactive	inactive	
c1ccc2c(c1)CCc1ccccc1N2	inactive	63.6 µM (active)	inactive	inactive	inactive	54.8 µM (active)	inactive		inactive	
CC(CCC(=O)O)C(=O)O (stereo not drawn)	inactive	inactive	inactive	inactive	inactive	inactive	inactive	inactive	inactive	
O=C(Cn1ccnc1[N+](=O)[O-])NCCO	inactive	inactive	inactive	inactive	inactive	inactive	inactive		inactive	
Cc1ccc2c(Br)cc(Br)c(O)c2n1	11.9 µM (active)	inactive	inactive	inactive	inactive	inactive		inactive	inactive	
CO/N=C(/C(=O)N[C@@H]1C(=O)N2C(C(=O)O)=C(COC(N)=O)CS[C@H]12)c1ccco1	inactive	inactive	inactive	inactive	inactive	inactive	inactive		inactive	
CC(CO)CO	inactive	inactive	inactive	inactive	inactive	inactive	inactive	inactive	inactive	
Cc1ccc(CO)cc1	inactive	inactive	inactive	inactive	inactive	inactive	inactive		inactive	
CCCC(=O)C(=O)O	inactive	inactive	inactive	inactive	inactive	inactive	inactive		inactive	
COC(=O)CCS	inactive	inactive	inactive	inactive	inactive	inactive	inactive		inactive	
Cc1ccc(C(C)(C)O)cc1	inactive	inactive	inactive	inactive	inactive	inactive	inactive		inactive	
Clc1cc(Cl)nc(Cl)n1	inactive	inactive	inactive	inactive	inactive	inactive	inactive		inactive	
CN(C)CCN1C(=O)c2ccccc2N(C)c2ccccc21	inactive	inactive	inactive	inactive	inactive	26.6 µM (active)	inactive		inactive	
C1C[C@@H]2[C@H]3CC[C@H](C3)[C@@H]2C1	inactive	inactive	inactive	inactive	inactive	inactive	inactive		inactive	
C1COC1	inactive	inactive	inactive	inactive	inactive	inactive	inactive		inactive	
CCc1ccccc1	inactive	inactive	inactive	inactive	inactive	inactive	inactive		inactive	
O=c1[nH]ncc2ccccc12	inactive	inactive	inactive	inactive	inactive	inactive	inactive		inactive	
CNC(=O)c1cnn(-c2nc(N)c3ncn([C@@H]4O[C@H](CO)[C@@H](O)[C@H]4O)c3n2)c1	inactive	inactive	inactive	inactive	inactive	inactive	inactive		inactive	
CCCCC(CC)CN (stereo not drawn)	inactive	inactive	inactive	inactive	inactive	inactive	inactive	inactive	inactive	
O=C(O)C[C@H](NC(=O)OCc1ccccc1)C(=O)O	inactive	inactive	inactive	inactive	inactive	inactive	inactive		inactive	

Structure (SMILES)	Potency [1]	Potency [2]	Potency [3]	Potency [4]	Potency [5]	Potency [6]	Potency [7]	Potency [8]	Potency [9]	Potency [10]
O=C(Nc1cccc2c(=O)cc(-c3nn[nH]n3)oc12)c1ccc(OCCCCc2ccccc2)cc1	inactive	27.5 µM (active)	inactive	inactive	inactive	inactive	inactive		inactive	
Nc1ncnc2c1ncn2[C@H]1CC[C@@H](CO)O1	inactive	inactive	inactive	inactive	inactive	inactive	inactive		inactive	
O=C(O)c1ccc(OCCCOc2ccc(C(=O)O)cc2)cc1	inactive	inactive	inactive	inactive	inactive	inactive	inactive	inactive	inactive	
Cc1ccccc1S	inactive	inactive	inactive	inactive	inactive	inactive	inactive		inactive	
Cc1[nH]cnc1CN1CCc2c(c3ccccc3n2C)C1=O	inactive	inactive	inactive	inactive	inactive	inactive	inactive	inactive	inactive	
CC(C)=CCC1C(=O)N(c2ccccc2)N(c2ccccc2)C1=O	inactive	inactive	inactive	inactive	inactive	inactive	inactive		inactive	
O=C(/C=C/c1ccccc1)OCCc1ccccc1	inactive	4.48 µM (active)	inactive	inactive	inactive		inactive			
CCCCN(CCCC)C(C(N)=O)c1ccc(OC)cc1 (stereo not drawn)	inactive	inactive	inactive	inactive	inactive		inactive			
CC(=O)OCC[N+](C)(C)C	inactive	inactive	inactive	inactive	inactive	inactive	inactive		inactive	
CCOC(=O)C1=C(C)NC(C)=C(C(=O)OC)C1c1cccc(Cl)c1Cl (stereo not drawn)	inactive	inactive	inactive	inactive	inactive	inactive	inactive	inactive	inactive	
CCCCCCCCN	inactive	inactive	inactive	inactive	inactive	inactive	inactive		inactive	
Nc1nnc(-c2ccc([N+](=O)[O-])o2)o1	48.6 µM (active)	inactive	30.6 µM (active)	48.6 µM (active)		inactive				
CCC1(CO)COCOC1	inactive	inactive	inactive	inactive			inactive	inactive	inactive	inactive
CCOC(=O)/C=C/C(=O)OCC	inactive	inactive	inactive	inactive			inactive	inactive	inactive	
Nc1ccc(N=Nc2ccccc2)c(N)c1	26.7 µM (active)	2.47 µM (active)	30 µM (active)	53.3 µM (active)			26.7 µM (active)			
O=C(O)CCC(=O)C(=O)O	inactive	inactive	inactive	inactive			inactive		inactive	
CCCCOc1ccc(OCCCN2CCOCC2)cc1	inactive	inactive	inactive	inactive	inactive		inactive		inactive	
O=[N+]([O-])c1cc(C2CCCCC2)c(O)c([N+](=O)[O-])c1	12.2 µM (active)	39.8 µM (active)	12.2 µM (active)	15.3 µM (active)		inactive	12.2 µM (active)	inactive	inactive	4.84 µM (active)
C(=C\c1ccccc1)/c1ccccc1	inactive	7.9 µM (active)	inactive	inactive	inactive		inactive		inactive	inactive
C=C(C)[C@@H]1CCC2=CCC[C@@H](C)[C@]2(C)C1	inactive	inactive	inactive	inactive		inactive	inactive	inactive		

Structure (SMILES)	Potency [1]	Potency [2]	Potency [3]	Potency [4]	Potency [5]	Potency [6]	Potency [7]	Potency [8]	Potency [9]	Potency [10]
O=C1c2ccccc2C(=O)C1c1nc2ccccc2c(Br)c1O	inactive	17.8 µM (active)	inactive	inactive			inactive		inactive	
O=C1Cc2cc(Cl)ccc2N1	inactive	inactive	inactive	inactive	inactive		inactive	inactive	inactive	
NNC(=O)CP(=O)(c1ccccc1)c1ccccc1	inactive	inactive	inactive	inactive			inactive		inactive	
CCOc1ccccc1O[C@H](c1ccccc1)[C@H]1CNCCO1	inactive	inactive	inactive	inactive			inactive		inactive	
CC(=O)c1ccc([N+](=O)[O-])cc1	inactive	inactive	inactive	inactive			inactive	inactive		inactive
CCOC(=O)c1ccc(I)cc1	inactive	50.7 µM (active)	inactive	inactive			inactive	4.9 µM (active)		inactive
CCOC(=O)c1ccc(C#Cc2ccc3c(c2)C(C)(C)CCS3)nc1	inactive	inactive	inactive	inactive			inactive			
CCCCCCCCOc1ccc(C(=O)O)cc1	inactive	31.4 µM (active)	inactive	inactive	inactive		inactive		inactive	
CCCCCC[C@@H](O)C/C=C\CCCCCCCC(=O)OCC(O)CO (stereo partly drawn)	inactive	inactive	inactive	inactive			inactive	inactive		
C[C@]1(Cn2ccnn2)[C@H](C(=O)O)N2C(=O)C[C@H]2S1(=O)=O	inactive	inactive	inactive	inactive			inactive		inactive	
Oc1cccc(Nc2ccccc2)c1	inactive	37.1 µM (active)	inactive	inactive	inactive		inactive		inactive	
CCC(C)COC(C)=O (stereo not drawn)	inactive	inactive	inactive	inactive			inactive	inactive	inactive	
CCC(OCCCOC)OC(C)=O (stereo not drawn)	inactive	inactive	inactive	inactive			inactive		inactive	
Oc1cc2c(cc1O)[C@H]1c3ccc(O)c(O)c3OC[C@@]1(O)C2	39 µM (active)	32.1 µM (active)	49.2 µM (active)		49.2 µM (active)	inactive	27.6 µM (active)	inactive		34.8 µM (active)
c1ccc2sc(SN(C3CCCCC3)C3CCCCC3)nc2c1	inactive	inactive	inactive	inactive	inactive		inactive		inactive	
CCC1NC(=O)c2cc(S(N)(=O)=O)c(Cl)cc2N1 (stereo not drawn)	inactive	inactive	inactive	inactive	inactive		inactive		inactive	
COC(=O)CS	inactive	inactive	inactive	inactive			inactive		inactive	
CC1CC(OC(=O)C(O)c2ccccc2)CC(C)(C)N1C (stereo not drawn)	inactive	inactive	inactive	inactive			inactive	inactive	inactive	inactive
